Rows were chosen to be rich in hits. Some 2.6% of all compounds tested hit in one or more screens of this group.
PABP FP inh = PABP-poly(A) binding inhibition. P11940. PABP-poly(A) RNA binding, fluorescence polarization. calls only at 35 µM. actives 1% (n = 290,000);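 further: calls also rest on retests at 20 µM and on dose response follow-up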
eIF4H inh = inhibitors of RNA binding by human eIF4H; eIF4H fluorescence polarization binding assay; inhibition, % at 35 µM; actives 0.94% (n = 290,000); AID 2012;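 further: calls also rest on retests at 20 µM and on dose response follow-up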
APOBEC3G inh = inhibitors of human APOBEC3G DNA deaminase | recombinant A3G, ssDNA deamination FAM/TAMRA fluorescence | Q9HC16 | actives 0.28% (n = 330,000) | AID 493012 | inhibition, % at 20 µM;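 active means inhibition of at least 40% at 20 µM, with no more than 30% in the related APOBEC3A deaminase screen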;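 further: plate controls were DMSO wells with A3G for no effect and wells lacking A3G enzyme for full effect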
PHOSPHO1 block = inhibitors of human PHOSPHO1 phosphatase | Q8TCT1 | recombinant PHOSPHO1, absorbance phosphatase assay | inhibition, % at 13.3 µM | actives 1.1% (n = 290,000); in the data active means inhibition above about 60%
Target sequence (Q8TCT1 whole entry, looked up): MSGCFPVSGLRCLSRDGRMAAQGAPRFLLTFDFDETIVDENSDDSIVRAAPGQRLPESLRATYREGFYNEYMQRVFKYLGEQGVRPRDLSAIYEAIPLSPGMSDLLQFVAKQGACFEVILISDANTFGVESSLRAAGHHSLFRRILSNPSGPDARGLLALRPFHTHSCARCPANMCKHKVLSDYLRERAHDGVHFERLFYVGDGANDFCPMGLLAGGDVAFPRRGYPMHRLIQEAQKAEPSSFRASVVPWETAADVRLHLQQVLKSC
APOBEC3A inh = human APOBEC3A DNA deaminase inhibition | actives 0.41% (n = 330,000) | recombinant A3A, FAM/TAMRA ssDNA deamination fluorescence | inhibition, % at 20 µM | P31941 | AID 493011;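 active means at least 40% inhibition at 20 µM here, with at most 30% in a related deaminase screen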;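 further: plate controls were A3A with DMSO for no effect and wells lacking A3A enzyme for full effect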
MLLE-PAM2 inh = blocks PAM2 peptide binding to the PABP1 MLLE domain | GST-MLLE / FITC-PAM2 fluorescence polarization | inhibition, % at 20 µM | actives 0.36% (n = 360,000) | AID 588489; in the data active means inhibition above about 35%, passing the limit was not always enough;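 further: plate controls were DMSO wells with GST-MLLE for no effect and wells lacking GST-MLLE protein for full effect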
Starred values were filed as active, the others as inactive; i = inactive; ? = inconclusive; . = no result given; + = active, no number. Unless noted, how the calls were made is not given here.

SMILES	PABP FP inh	eIF4H inh	APOBEC3G inh	PHOSPHO1 block	APOBEC3A inh	MLLE-PAM2 inh
C/C(=N/NC(=O)c1cc2ccccc2cc1O)C1C(=O)c2ccccc2C1=O	+	45	-4	18	-1	-36
CC(C)c1ccc(N2C(=O)CC(Sc3ncccn3)C2=O)cc1 (stereo unspecified)	i	-14	-6	30	-4	39*
COc1cc(/C=N/n2c(C)nc3ccccc3c2=O)cc(OC)c1O	i	-9	-1	.	-2	6
Cc1ccc(SCCN2CCC(C(C)(C)C)CCC2=O)cc1 (stereo unspecified)	i	6	-11	-7	-3	0
O=C(OCC(=O)N1CCN(C(=O)c2ccco2)CC1)c1cc(-c2ccccc2)nc2ccccc12	i	-9	-5	61*	1	-17
CCN1C(=O)C(C(=O)c2ccccc2)SC1=S (stereo unspecified)	i	20	-4	4	-4	38*
CC(=O)Nc1cc(C)ns1	.	.	.	.	.	-1
Cc1ccc(NNC(=O)c2ccno2)cc1Cl	i	-8	8	33	-3	18
CC(=O)c1cccc(S(=O)(=O)N2CCN(CCOc3ccccc3)CC2)c1	.	.	-6	.	2	44*
O=C(Nc1ccc(F)cc1)c1csc(Cc2ccccc2)n1	i	5.5*	-15	12	-3	-7
Cc1cc[n+](-c2nc3ccccc3nc2[N-]S(=O)(=O)c2ccccc2)cc1	+	51*	8	3	0	15
Cc1cc(-c2csc(N)n2)c(C)n1CCc1ccccc1	?	?	3	-4	-1	19
CCOC(=O)COc1ccc2c(C#N)c3ccccn3c2c1	i	83	.	-9	.	43*
O=C1NC(c2ccc(Br)cc2)Nc2sc3c(c21)CCC3 (stereo unspecified)	+	103*	1	-57	4	-4
Cc1nn(C)c2c(=O)c(=O)c2n(C)[nH]1	i	-5	-2	32	2	-9
CCCCC(=O)Nc1nc2c(OC)ccc(OC)c2s1	i	-8	6	0	3	-12
O=C(Cc1ccccc1)Nc1nnc(-c2ccco2)s1	+	64	-6	-16	-3	-6
CCNC(=O)c1sc(=S)n(CC)c1N	i	-11	-1	57	2	23
CN(c1ccccc1)S(=O)(=O)c1cccc(C(=O)OCC(=O)NCCCN2CCCC2=O)c1	+	10	2	17	4	12
Clc1ccc(C2=CC(c3ccco3)n3ncnc3N2)cc1 (stereo unspecified)	+	?	-19	37	-12	160
Cc1cc(C(=O)CSc2nc3ccc(Cl)cc3[nH]2)c(C)n1CC1CCCO1 (stereo unspecified)	i	3	-6	100*	3	-84
COC(=O)c1sccc1NC(=S)Nc1cc(C)cc(C)c1	i	0	-5	-5	0	38*
COc1ccc(NC(=S)NC(=O)c2ccccc2)cn1	i	7	0	.	-1	42*
CCOC(=O)c1sc(NC(=S)NC(=O)c2ccc(OC)cc2)nc1C	i	-6	-4	19	-8	15
CC(C)CNS(=O)(=O)c1ccc(S(=O)(=O)N2CCC3(CC2)OCCO3)cc1	+	?	-8	-2	-3	6
SMILES	PABP FP inh	eIF4H inh	APOBEC3G inh	PHOSPHO1 block	APOBEC3A inh	MLLE-PAM2 inh
COc1ccc(OC)c(-n2c(-c3cc(-c4ccccc4)n[nH]3)n[nH]c2=S)c1	i	-10	-8	-13	-7	0
CCCCNS(=O)(=O)c1ccc2nc(-c3cccnc3)cc(C(=O)NCC(OC)OC)c2c1	i	-10	-5	44	-2	-4
S=c1[nH]nc(-c2cc(-c3ccco3)[nH]n2)n1-c1cccc2ccccc12	?	?	-3	94*	-2	1
CC1C/C(=C/c2cccs2)C(=O)/C(=C/c2cccs2)C1 (stereo unspecified)	i	74	-4	-10	6	-19
COc1cccc(NC(=O)CCCn2nc(C)c3c(C)n(-c4ccccc4)nc3c2=O)c1	i	-5	-4	42	-4	3
NCCCC[C@@H](C(=O)N1CCNCC1)n1cc(CN)nn1	.	.	-6	.	-1	-6
O=C(COc1cccc2c1CCN(Cc1ccc(Cl)cc1)C2=O)N1CCOCC1	i	1	-7	57	-9	8
